Screening results deposited in PubChem by Broad Institute.
HIF act: HIF pathway transcriptional activators, primary screen, cell-based, U2OS HRE-luciferase, luminescence. hit rate 0.32% among 300,000. U2OS HRE-luciferase reporter; normalized: DMSO 0%, desferrioxamine 100%. AID 1910, 2009. activation, % at 7.5 µM (by protocol);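 active means mean activation of at least 10% of the iron chelator positive control signal, with at least half of replicates also reaching 10%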
AI-2 QS mod: Vibrio harveyi AI-2 quorum sensing modulators, primary screen, JMH597 strain, luminescence/OD600 ratio | Vibrio harveyi JMH597 AI-2 luminescence/OD600 ratio, 9 h; stronger effect = lower value; strain lacks LuxN and CqsS sensors; 0 = neutral-control median | activity change, % at 7.5 µM | hit rate 0.4% among 300,000; in the data active means activity change below about -75%, passing the limit was not always enough;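 further: luminescence divided by OD600 gain over 9 h not by final OD600 alone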
SUMO Mot1 rescue: yeast Mot1-301 growth rescue at high temperature, primary screen, SUMOylation pathway inhibitor project, S. cerevisiae, ATP luminescence, 38.5C | S. cerevisiae Mot1-301 growth rescue; percent above DMSO median, 100 means doubled | growth rescue, % at 18.8 µM | hit rate 1% among 320,000 | AID 2716, 2010;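 active means every valid replicate shows activation above 250% relative to neutral control wells; inactive means the rest, any valid replicate at or below 250%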;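 further: OY570 slx delta 5 strain wells were the positive control but not used for scaling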
ALR inh: inhibitors of human ALR sulfhydryl oxidase, primary screen, biochemical, H2O2 detection, HRP-luminol luminescence, single point. purified ALR, DTT oxidation. inhibition, % (test concentration not listed). hit rate 3.8% among 290,000;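 active means mean replicate inhibition above about 79%, with every replicate also reaching it, limit read from the data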
Target sequence (P55789 whole entry, looked up): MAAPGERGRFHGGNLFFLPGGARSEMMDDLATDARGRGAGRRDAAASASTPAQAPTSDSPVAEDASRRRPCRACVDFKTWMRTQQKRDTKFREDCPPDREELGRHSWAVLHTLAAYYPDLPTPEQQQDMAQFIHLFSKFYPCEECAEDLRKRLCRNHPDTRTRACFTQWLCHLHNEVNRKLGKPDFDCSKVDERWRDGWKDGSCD
Active calls of the source: *. Most compounds without a hit are left out; they make up all but 4.8% or so of the library.

Results for CCC(C(=O)Nc1ccc2c(c1)OCCO2)n1c(=O)[nH]c2ccccc2c1=O (stereo unspecified) ?
HIF act: -2; AI-2 QS mod: -7; SUMO Mot1 rescue: 22; ALR inh: -3

What do the screens show for `CCn1c(SCC(=O)Nc2nc3ccccc3s2)nnc1-c1ccc(OC)cc1`?
HIF act: 0; AI-2 QS mod: 13; SUMO Mot1 rescue: 343*; ALR inh: -44

Results for Cc1ccc(N=C2N=C(N)c3ccccc32)cc1C ?
HIF act: 2; AI-2 QS mod: 25; SUMO Mot1 rescue: 3; ALR inh: 28

What do the screens show for `O=C(CNC(=O)c1ccccn1)N/N=C/c1ccc2c(c1)OCO2`?
HIF act: 0; AI-2 QS mod: inconclusive; SUMO Mot1 rescue: 7; ALR inh: 72

Results for CC/C(=N\NC(=O)CCC(=O)NCc1ccccc1)c1ccc(O)cc1 ?
HIF act: 0; AI-2 QS mod: 17; SUMO Mot1 rescue: 11; ALR inh: 99*

Results for O=C(Oc1ccc(-c2csnn2)cc1)c1cccs1 ?
HIF act: 0; AI-2 QS mod: 3; SUMO Mot1 rescue: 15; ALR inh: -7

Results for N#C/C(=C\c1ccc(C#N)cc1)C(=O)c1ccccc1 ?
HIF act: -46; AI-2 QS mod: 12; SUMO Mot1 rescue: 43; ALR inh: 93*

What do the screens show for `CCOc1c(Br)cc(CNc2ccc(N3CCOCC3)cc2)cc1OC`?
HIF act: 0; AI-2 QS mod: 30; SUMO Mot1 rescue: -3; ALR inh: 98*

How did O=C(c1ccc(CS(=O)Cc2ccccc2Cl)o1)N1CCN(c2ccccn2)CC1 (stereo unspecified) do in these assays?
HIF act: 2; AI-2 QS mod: 26; SUMO Mot1 rescue: 13; ALR inh: 99*

Results for CCSC1=N/C(=C\c2ccc(C(=O)O)cc2)C(=O)S1 ?
HIF act: -1; AI-2 QS mod: 14; SUMO Mot1 rescue: 1; ALR inh: 71

What do the screens show for `O=c1ccc(-c2n[nH]c(=S)n2-c2ccc(F)c(Cl)c2)n[nH]1`?
HIF act: 0; AI-2 QS mod: 4; SUMO Mot1 rescue: 2; ALR inh: 86*

Results for CCc1nc(NC(=O)c2sc(C)nc2C)sc1C(=O)OC ?
HIF act: -1; AI-2 QS mod: 4; SUMO Mot1 rescue: -3; ALR inh: 2

How did CCc1nc(SCC(=O)Nc2ccc(N(C)C)cc2)n[nH]1 do in these assays?
HIF act: 2; AI-2 QS mod: 28; SUMO Mot1 rescue: 193; ALR inh: 98*

How did O=C(O)c1ccc(-n2cccc2/C=N\NC(=O)c2cc3cc(Br)ccc3o2)cc1 do in these assays?
HIF act: 0; AI-2 QS mod: 38; SUMO Mot1 rescue: 128; ALR inh: 87*

Results for O=C(O)COc1ccccc1/C=C1\C(=O)Nc2ccc(Br)cc21 ?
HIF act: -1; AI-2 QS mod: 22; SUMO Mot1 rescue: 16; ALR inh: 98*

How did O=C(Cc1ccc(Cl)cc1)OCC(=O)N1CCCCCC1 do in these assays?
SUMO Mot1 rescue: 6; ALR inh: 50

Results for CCc1ccccc1N(CC(=O)N1CCN(c2ccccc2)CC1)S(C)(=O)=O ?
HIF act: -1; AI-2 QS mod: 27; SUMO Mot1 rescue: 8; ALR inh: 98*

Results for COc1ccc(C(=O)c2ccc(Cl)cc2)cc1 ?
HIF act: 2; AI-2 QS mod: 1; SUMO Mot1 rescue: 9

What do the screens show for `CCCCn1c(N)c(N(CC(C)C)C(=O)CCCn2c(=O)oc3ccccc32)c(=O)[nH]c1=O`?
HIF act: 0; AI-2 QS mod: 13; SUMO Mot1 rescue: 19; ALR inh: 1

What do the screens show for `O=c1[nH]n(-c2ccc(Cl)cc2)c2ncccc12`?
HIF act: 0; AI-2 QS mod: 74; SUMO Mot1 rescue: -2; ALR inh: 99*

How did Cc1ccc(CN(C)CCc2ccccn2)cc1 do in these assays?
HIF act: 0; AI-2 QS mod: 14; SUMO Mot1 rescue: 14; ALR inh: 96*

How did Cc1nc2ccc(N)cc2s1 do in these assays?
AI-2 QS mod: 16; SUMO Mot1 rescue: -7; ALR inh: 99*

How did CC1(C)CC(=O)C=C(NNC(=O)c2ccccc2)C1 do in these assays?
HIF act: -1; AI-2 QS mod: 33; SUMO Mot1 rescue: 112; ALR inh: 22

What do the screens show for `CCc1ccc2nc(N(CCN(C)C)C(=O)c3ccc4ncsc4c3)sc2c1`?
HIF act: 1; AI-2 QS mod: 26; SUMO Mot1 rescue: 11; ALR inh: 5
